Results: PubChem BioAssay (EPA / NIEHS)
Calls of active or inactive are those of the source. How the source made its calls: active means hit-call score of the fitted dose curve at least 0.9, where 1 is the maximum; inactive means score below 0.9.

Legend:
[1] = APR_HepG2_CellLoss_72hr: Apredica 72-hour HepG2 Assay for Cell Loss (AID 2282915); conditions: high-content imaging
In short: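 HepG2 cells exposed 72 h to compound at 0.39–200 uM (10 concentrations, duplicate) in 0.5% DMSO. Fixed with 3.7% formaldehyde and Hoechst 33342-stained. Imaged at 20x; nuclear count gives cell number, fitted bidirectionally versus DMSO.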

[2] = APR_HepG2_P-H2AX_72hr: Apredica 72-hour HepG2 Assay for H2AX Phosphorylation (AID 2282916); conditions: imaging, actives raise or lower the signal;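 further: phospho-histone H2A.x immunostain intensity per cell marking DNA damage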
In short: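 Phospho-histone H2A.x immunofluorescence, multiplexed with Hoechst and c-Jun, quantified by high-content imaging. Compounds applied to HepG2 for 72 h across ten concentrations (0.39–200 uM, 0.5% DMSO), in duplicate; DMSO baseline.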

[3] = APR_HepG2_MitoMembPot_72hr: Apredica 72-hour HepG2 Assay for Mitochondrial Membrane Potential (AID 2282917); conditions: imaging, actives raise or lower the signal
In short: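 HepG2 cells dosed 72 hr with compound at 0.39–200 uM in duplicate, 0.5% v/v DMSO final. Mitochondria stained with 250 nM MitoTracker Red CMXRos for 30 min before formaldehyde fixation, imaged by high-content fluorescence; bidirectional fit versus DMSO.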

[4] = APR_HepG2_MitoticArrest_72hr: Apredica 72-hour HepG2 Assay for Mitotic Arrest (AID 2282918); conditions: high-content imaging, actives raise or lower the signal
In short: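 HepG2 cells treated 72 h at 0.39–200 uM, 0.5% DMSO final; formaldehyde-fixed, stained with Hoechst 33342 and phospho-histone H3 antibody, imaged by high-content fluorescence; bidirectional fit versus DMSO.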

[5] = APR_HepG2_MicrotubuleCSK_72hr: Apredica 72-hour HepG2 Assay for Microtubule CSK Stabilty (AID 2282919); conditions: HepG2 microtubule cytoskeleton, high-content imaging, actives raise or lower the signal
In short: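 HepG2, 72 hr cmpd exposure, 0.39–200 uM (10 pts, duplicate), 0.5% DMSO. 3.7% formaldehyde fix, 0.5% Triton perm, anti-alpha-tubulin/Cy5 plus Hoechst. HCS fluorescence intensity; bidirectional fit vs DMSO baseline; taxol as positive control.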

[6] = APR_HepG2_StressKinase_72hr: Apredica 72-hour HepG2 Assay for Stress Kinase (AID 2282921); conditions: HepG2 stress kinase (phospho-c-Jun) imaging, actives raise or lower the signal
In short: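 Stress kinase signal is phospho-c-Jun immunofluorescence (1:500 primary, Cy3 secondary) in fixed, permeabilized human HepG2 cells imaged at 20x. Exposure lasted 72 hr over ten concentrations from 0.39 to 200 uM, 0.5% DMSO, in duplicate. Bidirectional fit versus DMSO.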

[7] = APR_HepG2_StressKinase_24hr: Apredica 24-hour HepG2 Assay for Stress Kinase (AID 2282922); conditions: HepG2 stress kinase (phospho-c-Jun) imaging, actives raise or lower the signal
In short: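 Read-out: phospho-c-Jun immunofluorescence (Cy3 secondary) quantified by high-content imaging at 20x, nuclei defined by Hoechst 33342. Human HepG2 liver cells dosed 24 hr, 0.39–200 uM, DMSO 0.5% v/v; gain or loss of signal fitted relative to DMSO.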

[8] = APR_HepG2_p53Act_72hr: Apredica 72-hour HepG2 Assay for p53 Activation (AID 2282923); conditions: high-content imaging, actives raise or lower the signal;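 further: average cellular p53 protein immunofluorescence intensity in HepG2 cells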
In short: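 After 72 h with compound (ten points, 0.39 to 200 uM, final DMSO 0.5% v/v), fixed HepG2 cells were labelled with sheep anti-p53 and Hoechst 33342 and imaged; gain or loss versus DMSO scored.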

[9] = APR_HepG2_MitoMass_72hr: Apredica 72-hour HepG2 Assay for Mitochondrial Mass (AID 2282924); conditions: high-content imaging, actives raise or lower the signal;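 further: MitoTracker Red CMXRos stain intensity per cell imaged as mitochondrial mass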
In short: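 Read-out: MitoTracker Red fluorescence intensity from automated imaging (20x, six fields per well) in human HepG2 liver cells. Dosing ran 72 hr, 0.39–200 uM, 0.5% DMSO; bidirectional curve fitting versus DMSO baseline.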

[10] = APR_HepG2_NuclearSize_72hr: Apredica 72-hour HepG2 Assay for Nuclear Size (AID 2282925); conditions: high-content imaging, actives raise or lower the signal
In short: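 Read-out: nuclear diameter from Hoechst 33342 images (ArrayScan, 20x, six fields/well), via cell-cycle image analysis. HepG2 were dosed 0.39–200 uM for 72 hr in 0.5% DMSO. Bidirectional fit relative to DMSO.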

[11] = ATG_CRE_CIS: Attagene CIS-FACTORIAL HepG2 Assay for human cAMP Responsive Element (CRE) binding protein 3 (AID 2282926); conditions: HepG2 CRE cis-reporter, Attagene multiplexed mRNA; actives raise or lower the signal
In short: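 Induced reporter mRNA from a CRE cis element, measured in HepG2 among many multiplexed units at 24 h. Detection used RT-PCR plus capillary electrophoresis of fluorescent fragments; DMSO served as negative control.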

[12] = target: CCAAT/enhancer-binding protein beta (Homo sapiens) (UniProt P17676); experiment: ATG_C_EBP_CIS: Attagene CIS-FACTORIAL HepG2 Assay for human CCAAT/Enhancer Binding Protein (C/EBP) beta (AID 2282927); conditions: HepG2 Attagene cis-factorial transcription factor reporter; actives raise or lower the signal
Chain of CCAAT/enhancer-binding protein beta (Homo sapiens) (P17676 whole entry, looked up): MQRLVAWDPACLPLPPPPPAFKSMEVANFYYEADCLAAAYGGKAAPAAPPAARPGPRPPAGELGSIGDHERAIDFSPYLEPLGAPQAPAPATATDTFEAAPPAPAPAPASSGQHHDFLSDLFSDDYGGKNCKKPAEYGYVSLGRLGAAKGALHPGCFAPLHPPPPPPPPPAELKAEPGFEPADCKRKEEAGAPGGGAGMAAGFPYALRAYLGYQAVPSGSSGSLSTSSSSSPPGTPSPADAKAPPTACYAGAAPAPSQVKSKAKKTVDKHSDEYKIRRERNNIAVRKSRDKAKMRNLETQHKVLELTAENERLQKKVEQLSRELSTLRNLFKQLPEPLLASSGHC
In short: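 HepG2, transient MRTU transfection, 24 h treatment. RT-PCR plus CE fluorescence; DMSO negative control, bidirectional fit.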

[13] = ATG_CMV_CIS: Attagene CIS-FACTORIAL HepG2 Assay for human CMV (Internal Marker) (AID 2282928); conditions: HepG2 CMV promoter reporter, transcription factor profiling; actives raise or lower the signal;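 further: endpoint acts as a background internal control marker rather than a target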
In short: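 Reporter transcripts from transfected HepG2 cells are isolated after 24 h of chemical dosing, reverse-transcribed and amplified. Fragments labeled with 6-FAM are cut with HpaI and quantified by capillary electrophoresis; DMSO defines baseline.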

[14] = ATG_DR4_LXR_CIS: Attagene CIS-FACTORIAL HepG2 Assay for human Liver X Receptor (LXR), DR4 submotif (AID 2282929); conditions: HepG2 Attagene DR4 cis-reporter, mRNA transcription; actives raise or lower the signal
In short: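 Total RNA from 24 h-treated, MRTU-transfected HepG2 cells underwent reverse transcription, PCR, fluorescent primer extension and restriction digestion before capillary electrophoresis. Both increases and decreases in reporter signal were fitted against DMSO.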

[15] = target: Aryl hydrocarbon receptor (Homo sapiens) (UniProt P35869); experiment: ATG_Ahr_CIS: Attagene CIS-FACTORIAL HepG2 Assay for human Aryl Hydrocarbon Receptor (Ahr) (AID 2282930); conditions: HepG2 AhR cis-factorial reporter transcription; actives raise or lower the signal
Chain of Aryl hydrocarbon receptor (Homo sapiens) (P35869 whole entry, looked up): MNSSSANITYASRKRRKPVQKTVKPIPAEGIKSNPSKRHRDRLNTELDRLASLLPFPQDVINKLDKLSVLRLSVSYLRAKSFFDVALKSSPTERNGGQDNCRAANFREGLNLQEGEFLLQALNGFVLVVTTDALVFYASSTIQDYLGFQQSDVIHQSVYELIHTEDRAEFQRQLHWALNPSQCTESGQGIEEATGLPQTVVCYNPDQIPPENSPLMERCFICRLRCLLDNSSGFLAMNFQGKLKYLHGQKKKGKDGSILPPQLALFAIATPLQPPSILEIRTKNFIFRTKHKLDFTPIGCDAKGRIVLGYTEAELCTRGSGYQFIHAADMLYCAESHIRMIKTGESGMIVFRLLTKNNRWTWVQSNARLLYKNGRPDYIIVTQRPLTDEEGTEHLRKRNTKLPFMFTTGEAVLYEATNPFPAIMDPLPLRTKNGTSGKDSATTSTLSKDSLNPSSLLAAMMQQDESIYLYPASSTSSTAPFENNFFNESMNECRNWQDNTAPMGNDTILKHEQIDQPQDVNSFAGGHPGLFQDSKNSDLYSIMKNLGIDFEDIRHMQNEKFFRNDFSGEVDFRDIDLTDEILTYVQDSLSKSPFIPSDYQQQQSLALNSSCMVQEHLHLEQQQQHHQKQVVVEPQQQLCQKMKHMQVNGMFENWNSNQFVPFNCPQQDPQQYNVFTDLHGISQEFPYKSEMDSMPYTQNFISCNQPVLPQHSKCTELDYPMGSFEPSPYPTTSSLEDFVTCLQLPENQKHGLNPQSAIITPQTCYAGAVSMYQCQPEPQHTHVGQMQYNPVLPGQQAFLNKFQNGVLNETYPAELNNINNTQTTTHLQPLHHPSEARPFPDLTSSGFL
In short: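 Endogenous factor activity is tracked through cis-promoter reporter units transfected into HepG2 cells. Transcript levels at 24 h are read by fluorescent RT-PCR and capillary electrophoresis, with activity in either direction scored relative to DMSO.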

[16] = ATG_AP_1_CIS: Attagene CIS-FACTORIAL HepG2 Assay for human Activator Protein 1 (AP-1) (AID 2282931); conditions: HepG2 Attagene cis-factorial AP-1 reporter mRNA; actives raise or lower the signal
In short: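 HepG2, transient cis-reporter transfection; 24 h; readout RT-PCR/CE fluorescence; DMSO baseline, gain and loss fitted.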

[17] = ATG_AP_2_CIS: Attagene CIS-FACTORIAL HepG2 Assay for human Activator Protein 2 (AP-2) (AID 2282932); conditions: HepG2 AP-2 cis-reporter, Attagene transcription factor profiling; actives raise or lower the signal
In short: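 Liver-derived HepG2 line, cis-reporter system measuring endogenous factors; 24 h dosing; reporter mRNA detected by fluorescent RT-PCR and capillary electrophoresis.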

[18] = ATG_BRE_CIS: Attagene CIS-FACTORIAL HepG2 Assay for human Bone Morphogenetic Protein (BMP) Response Element (BRE) (AID 2282933); conditions: HepG2 BMP response element reporter, Attagene transcription factor profiling; actives raise or lower the signal
In short: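 A HepG2 multiplex reporter system measured inducible reporter mRNA 24 h post-dosing. Detection: RT-PCR, 6-FAM primer extension, HpaI digestion, capillary electrophoresis. Activity fitted bidirectionally relative to DMSO.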

[19] = target: Retinoic acid receptor alpha (Homo sapiens) (UniProt P10276); experiment: ATG_DR5_RAR_CIS: Attagene CIS-FACTORIAL HepG2 Assay for human Retinoic Acid Receptor Alpha (RARE), DR5 submotif (AID 2282934); conditions: HepG2 Attagene cis-factorial RARE DR5 reporter, mRNA; actives raise or lower the signal;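 further: reporter responds to endogenous RAR alpha beta and gamma in HepG2 not RARA alone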
Chain of Retinoic acid receptor alpha (Homo sapiens) (P10276 whole entry, looked up): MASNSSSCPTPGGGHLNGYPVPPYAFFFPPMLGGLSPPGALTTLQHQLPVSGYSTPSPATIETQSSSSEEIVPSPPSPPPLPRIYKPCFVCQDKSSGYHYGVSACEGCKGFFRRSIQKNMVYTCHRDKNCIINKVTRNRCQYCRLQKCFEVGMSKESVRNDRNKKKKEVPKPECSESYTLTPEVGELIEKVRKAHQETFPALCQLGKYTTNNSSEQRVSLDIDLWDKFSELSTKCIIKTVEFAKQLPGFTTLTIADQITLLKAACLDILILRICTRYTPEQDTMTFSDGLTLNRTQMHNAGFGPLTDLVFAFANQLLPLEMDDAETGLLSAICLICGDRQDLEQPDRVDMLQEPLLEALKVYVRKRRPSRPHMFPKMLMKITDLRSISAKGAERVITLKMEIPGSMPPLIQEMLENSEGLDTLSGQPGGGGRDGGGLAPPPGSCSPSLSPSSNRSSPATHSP
In short: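 After 24 h of chemical exposure, transiently transfected HepG2 cells were lysed for total RNA; the DR5-regulated reporter transcript was quantified via RT-PCR and capillary electrophoresis, with activity fitted bidirectionally against DMSO.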

Measured: AC50

CNC(=O)N(C)c1nnc(C(C)(C)C)s1
not listed: [19]
inactive: all other assays above

CC(C)Nc1nc(Cl)nc(NC(C)C)n1
not listed: [19]
inactive: all other assays above

Cn1c(-c2ccccc2)cc(-c2ccccc2)[n+]1C
not listed: [19]
inactive: all other assays above

CC(C)(C)C(=O)C(Oc1ccc(Cl)cc1)n1cncn1 (configuration not stated)
active: [1] 78.6 µM | [11] 41.9 µM | [12] 50 µM | [15] 34.7 µM | [16] 74.2 µM | [18] 50 µM
not listed: [19]
inactive: all other assays above

CC1(C)C(C(=O)OC(C#N)c2cccc(Oc3ccccc3)c2)C1(C)C (configuration not stated)
active: [1] 70.3 µM | [5] 100 µM | [14] 14.3 µM
not listed: [19]
inactive: all other assays above

COC(=O)c1c(C(F)F)nc(C(F)(F)F)c(C2=NCCS2)c1CC(C)C
active: [1] 60.5 µM | [5] 72.7 µM | [11] 9.92 µM | [12] 0.682 µM | [14] 26.2 µM | [15] 50 µM | [18] 50 µM
not listed: [19]
inactive: all other assays above

CCCN(CC)CC1COC2(CCC(C(C)(C)C)CC2)O1 (configuration not stated)
active: [1] 69.3 µM | [2] 80.6 µM | [4] 70.2 µM | [5] 62.5 µM | [11] 13.6 µM | [13] 17.8 µM | [15] 26.1 µM | [16] 19.7 µM | [18] 22.2 µM
not listed: [19]
inactive: all other assays above

CSC(=O)c1c(C(F)F)nc(C(F)(F)F)c(C(=O)SC)c1CC(C)C
active: [1] 73.9 µM | [4] 67.7 µM | [5] 64.6 µM | [14] 4.51 µM | [15] 81.5 µM | [19] 1.28 µM
inactive: all other assays above

Cc1c(COC(=O)[C@@H]2[C@H](/C=C(\Cl)C(F)(F)F)C2(C)C)cccc1-c1ccccc1
active: [13] 11.3 µM
not listed: [19]
inactive: all other assays above

CCCCC(O)(Cn1cncn1)c1ccc(Cl)cc1Cl (configuration not stated)
active: [1] 74.4 µM | [6] 122 µM | [8] 120 µM | [13] 19.5 µM | [16] 50 µM | [18] 33.3 µM
not listed: [19]
inactive: all other assays above

CC(C)C1(C)N=C(c2ncccc2C(=O)O)NC1=O (configuration not stated)
not listed: [19]
inactive: all other assays above

Cc1ccc(N=CN(C)C=Nc2ccc(C)cc2C)c(C)c1
active: [4] 82.4 µM | [5] 163 µM
not listed: [19]
inactive: all other assays above
